Potency data for 40 compounds are collected here from PubChem BioAssay (NCATS).

Inconclusive results are not listed. A call without a number means that no potency is given here. The source made the active and inactive calls. The call rests on the fitted dose curve; tested in HEK293 reporter line.

A short description of one assay: qHTS for Inhibitors of the Functional Ribonucleoprotein Complex (vRNP) of Lassa (LASV) Arenavirus: LASV Primary Screen - GLuc reporter signal (AID 1347082). Further: nearly all actives have a fitted effect of over 60% in size. Particulars: LASV minigenome vRNP, Gaussia luciferase reporter; series mostly up to 57.5 µM. For orientation: In qHTS, concentration-response curves come from the screen itself.
Turning to `CC(=O)N1C[C@H](O)C[C@H]1C(=O)O`, the Potency entry was “inactive”.
The same measure, in the same setting: then `FC(F)(F)C(F)(F)C(F)(F)C(F)(F)C(F)(F)C(F)(F)C(F)(F)C(F)(F)Br`, with “inactive”.
Still for that read-out and setting: then `CCN(CC)CCNC(=O)c1cc(Br)c(N)cc1OC`, with “inactive”.
For the compound `Nc1ccc(N=Nc2ccccc2)c(N)n1`, the Potency result is “inactive”.
Turning to `NNc1nnc(NN)c2ccccc12`, the Potency result is “inactive”.
For the compound `O=C(O)c1ccccc1Nc1cc(Cl)ccc1C(=O)O`, the Potency result is “inactive”.
On the same count and under the same terms, then `CNc1c2c(nn1C)CCCC2`, with “inactive”; and `CCCCNc1ccc(C(=O)OCCN(CC)CC)cc1`, with “inactive”; and `OC[C@@H](O)[C@@H](O)[C@H](O)[C@H](O)CO`, with “inactive”.
On the same count and under the same terms, then `COc1ccc2cc(C=O)ccc2c1`, with “inactive”; and `C[N+]1(C)CCC(=C(c2ccccc2)c2ccccc2)CC1`, with “inactive”; and `CCOC(=O)C(C)(C)Oc1ccc(Cl)cc1`, with “inactive”.
With `COc1ccc2nc(NC(=O)Nc3ccccc3)sc2c1`, the Potency result is “inactive”.
On the same count and under the same terms, then `CCN(CC)CCOC(=O)C(Cc1cccc2ccccc12)CC1CCCO1` (stereo not given), with “inactive”; and `CCNC(=O)N1CCN(CCCC(c2ccc(F)cc2)c2ccc(F)cc2)CC1`, with “inactive”; and `O=C(CCNNC(=O)c1ccncc1)NCc1ccccc1`, with “inactive”.
For `CC(C)C(=O)Nc1cccc(C2CN3CCSC3=N2)c1` (stereo not given), the Potency result is “inactive”.
`CN1Cc2c(N)cccc2C(c2ccccc2)C1` (stereo not given): the Potency result is “inactive”.
For the compound `CCCOc1ccccc1-c1nc2n[nH]nc2c(=O)[nH]1`, the Potency entry was “inactive”.
As for `C#CC1(O)CC[C@H]2[C@@H]3CCC4=CCCC[C@@H]4[C@H]3CC[C@@]21C` (stereo not given in full), the Potency entry was “inactive”.
In the case of `Cc1nc(C2CCCCC2)c(-c2ccc(S(N)(=O)=O)c(F)c2)o1`, the Potency entry is “inactive”.
Regarding `CC[C@H](c1ccc(O)cc1)[C@@H](CC)c1ccc(O)cc1`, the Potency result was “inactive”.
Turning to `COC1=C(OC)C(=O)C(CCCCCCCCCCO)=C(C)C1=O`, the Potency result is “inactive”.
Still for that read-out and setting: then `Cc1cn([C@H]2C[C@H](F)[C@@H](CO)O2)c(=O)[nH]c1=O`, with “inactive”; and `CCN(CC)CC(=O)Nc1c(C)cccc1C(=O)OC`, with “inactive”.
On the same count and under the same terms, then `O=C(O)CCNC(=O)c1ccccc1`, with “inactive”.
For the compound `NC(N)=NCCC[C@H](N)C(=O)O`, the Potency entry was “inactive”.
As for `O=c1[nH]sc2cc(Cl)ccc12`, the Potency result is “inactive”.
For `Clc1ccc2c(c1)CCc1cccnc1C2=C1CCNCC1`, the Potency entry is “inactive”.
On the same count and under the same terms, under `O=C(CCCN1CCC(O)(c2cccc(C(F)(F)F)c2)CC1)c1ccc(F)cc1` stands “inactive”; under `CCCCCC(N)=O`, “inactive”.
Still for that read-out and setting: then `O=C(O)C(=O)Nc1cccc(-c2nn[nH]n2)c1`, with “inactive”; and `OC[C@H]1O[C@@H](O[C@@H]2[C@@H](CO)O[C@](O)(CO)[C@H]2O)[C@H](O)[C@@H](O)[C@H]1O`, with “inactive”.
For the compound `CCCCN(CCN(CCCC)C(=O)N1CCOCC1)C(=O)N1CCOCC1`, the Potency entry was “inactive”.
Still for that read-out and setting: then `O=C(NCCCN1CCOCC1)c1ccc(Cl)cc1`, with “inactive”; and `O=C(Oc1cccc2cccnc12)c1ccccc1`, with “inactive”; and `CC(C)Cc1ccc(C(C)C(=O)OCc2ccccn2)cc1` (stereo not given), with “inactive”.
Same read-out and setting: under `NCCc1cnc[nH]1` stands “inactive”; under `CO[C@@H]1[C@@H](O[C@@H]2O[C@H](C)[C@@H](O[C@H]3C[C@@](C)(O)[C@@H](O)[C@H](C)O3)[C@H](N(C)C)[C@H]2O)[C@@H](CC=O)C[C@@H](C)[C@@H](O[C@@H]2CC[C@H](N(C)C)[C@@H](C)O2)/C=C/C=C/C[C@@H](C)OC(=O)C[C@H]1OC(C)=O`, “inactive”; under `Oc1ccc(Cl)cc1Cc1cc(Cl)ccc1O`, “inactive”.

The next assay is described as follows: qHTS for Inhibitors of the Functional Ribonucleoprotein Complex (vRNP) of Lassa (LASV) Arenavirus: Viability assay - alamar blue signal for LASV Primary Screen (AID 1347083). Further: nearly all actives have a fitted effect of over 80% in size. Conditions: cell viability, alamar blue fluorescence (LASV minigenome counter-screen); series mostly up to 57.5 µM.
With `CC(=O)N1C[C@H](O)C[C@H]1C(=O)O`, the Potency result was “inactive”.
Same read-out and setting: then `FC(F)(F)C(F)(F)C(F)(F)C(F)(F)C(F)(F)C(F)(F)C(F)(F)C(F)(F)Br`, with “inactive”.
For the compound `CCN(CC)CCNC(=O)c1cc(Br)c(N)cc1OC`, the Potency entry is “inactive”.
The same measure, in the same setting: under `Nc1ccc(N=Nc2ccccc2)c(N)n1` stands “inactive”.
On the same count and under the same terms, then `NNc1nnc(NN)c2ccccc12`, with “inactive”; and `O=C(O)c1ccccc1Nc1cc(Cl)ccc1C(=O)O`, with “inactive”.
Still for that read-out and setting: under `CNc1c2c(nn1C)CCCC2` stands “inactive”; under `CCCCNc1ccc(C(=O)OCCN(CC)CC)cc1`, “inactive”; under `OC[C@@H](O)[C@@H](O)[C@H](O)[C@H](O)CO`, “inactive”.
Consider `COc1ccc2cc(C=O)ccc2c1`, for which the Potency entry is “inactive”.
Take `C[N+]1(C)CCC(=C(c2ccccc2)c2ccccc2)CC1`: the Potency result was “inactive”.
Still for that read-out and setting: under `CCOC(=O)C(C)(C)Oc1ccc(Cl)cc1` stands “inactive”.
The same measure, in the same setting: then `COc1ccc2nc(NC(=O)Nc3ccccc3)sc2c1`, with “inactive”; and `CCN(CC)CCOC(=O)C(Cc1cccc2ccccc12)CC1CCCO1` (stereo not given), with “inactive”; and `CCNC(=O)N1CCN(CCCC(c2ccc(F)cc2)c2ccc(F)cc2)CC1`, with “inactive”.
Consider `O=C(CCNNC(=O)c1ccncc1)NCc1ccccc1`, for which the Potency entry was “inactive”.
Take `CC(C)C(=O)Nc1cccc(C2CN3CCSC3=N2)c1` (stereo not given): the Potency result is “inactive”.
Regarding `CN1Cc2c(N)cccc2C(c2ccccc2)C1` (stereo not given), the Potency result is “inactive”.
The same measure, in the same setting: then `CCCOc1ccccc1-c1nc2n[nH]nc2c(=O)[nH]1`, with “inactive”; and `C#CC1(O)CC[C@H]2[C@@H]3CCC4=CCCC[C@@H]4[C@H]3CC[C@@]21C` (stereo not given in full), with “inactive”.
On the same count and under the same terms, then `Cc1nc(C2CCCCC2)c(-c2ccc(S(N)(=O)=O)c(F)c2)o1`, with “inactive”.
On the same count and under the same terms, under `CC[C@H](c1ccc(O)cc1)[C@@H](CC)c1ccc(O)cc1` stands “inactive”.
For `COC1=C(OC)C(=O)C(CCCCCCCCCCO)=C(C)C1=O`, the Potency result was “inactive”.
Take `Cc1cn([C@H]2C[C@H](F)[C@@H](CO)O2)c(=O)[nH]c1=O`: the Potency result is “inactive”.
On to `CCN(CC)CC(=O)Nc1c(C)cccc1C(=O)OC`, for which the Potency result was “inactive”.
On the same count and under the same terms, under `O=C(O)CCNC(=O)c1ccccc1` stands “inactive”; under `NC(N)=NCCC[C@H](N)C(=O)O`, “inactive”.
Same read-out and setting: then `O=c1[nH]sc2cc(Cl)ccc12`, with “inactive”; and `Clc1ccc2c(c1)CCc1cccnc1C2=C1CCNCC1`, with “inactive”.
Still for that read-out and setting: under `O=C(CCCN1CCC(O)(c2cccc(C(F)(F)F)c2)CC1)c1ccc(F)cc1` stands “inactive”.
For the compound `CCCCCC(N)=O`, the Potency result is “inactive”.
The same measure, in the same setting: then `O=C(O)C(=O)Nc1cccc(-c2nn[nH]n2)c1`, with “inactive”; and `OC[C@H]1O[C@@H](O[C@@H]2[C@@H](CO)O[C@](O)(CO)[C@H]2O)[C@H](O)[C@@H](O)[C@H]1O`, with “inactive”.
For `CCCCN(CCN(CCCC)C(=O)N1CCOCC1)C(=O)N1CCOCC1`, the Potency result is “inactive”.
Still for that read-out and setting: under `O=C(NCCCN1CCOCC1)c1ccc(Cl)cc1` stands “inactive”; under `O=C(Oc1cccc2cccnc12)c1ccccc1`, “inactive”.
In the case of `CC(C)Cc1ccc(C(C)C(=O)OCc2ccccn2)cc1` (stereo not given), the Potency result is “inactive”.
Turning to `NCCc1cnc[nH]1`, the Potency entry is “inactive”.
For `CO[C@@H]1[C@@H](O[C@@H]2O[C@H](C)[C@@H](O[C@H]3C[C@@](C)(O)[C@@H](O)[C@H](C)O3)[C@H](N(C)C)[C@H]2O)[C@@H](CC=O)C[C@@H](C)[C@@H](O[C@@H]2CC[C@H](N(C)C)[C@@H](C)O2)/C=C/C=C/C[C@@H](C)OC(=O)C[C@H]1OC(C)=O`, the Potency entry is “inactive”.
On the same count and under the same terms, under `Oc1ccc(Cl)cc1Cc1cc(Cl)ccc1O` stands “inactive”.
